# The full list was thinned out, with hits kept by preference.
# RBX1-CUL1 inh – human ROC1-CUL1 E3 ligase inhibition. 140,000 tested, 0.6% active. AID 1347404. inhibition, % at 10 µM. in vitro K48 di-Ub FRET, acceptor:donor ratio, 45 min; in the data active = inhibition above about 25%
# Target sequence (P62877 whole entry, looked up): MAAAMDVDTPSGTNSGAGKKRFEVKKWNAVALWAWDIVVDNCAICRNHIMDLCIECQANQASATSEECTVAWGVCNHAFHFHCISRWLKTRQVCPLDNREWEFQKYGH
# Target sequence (Q13616 whole entry, looked up): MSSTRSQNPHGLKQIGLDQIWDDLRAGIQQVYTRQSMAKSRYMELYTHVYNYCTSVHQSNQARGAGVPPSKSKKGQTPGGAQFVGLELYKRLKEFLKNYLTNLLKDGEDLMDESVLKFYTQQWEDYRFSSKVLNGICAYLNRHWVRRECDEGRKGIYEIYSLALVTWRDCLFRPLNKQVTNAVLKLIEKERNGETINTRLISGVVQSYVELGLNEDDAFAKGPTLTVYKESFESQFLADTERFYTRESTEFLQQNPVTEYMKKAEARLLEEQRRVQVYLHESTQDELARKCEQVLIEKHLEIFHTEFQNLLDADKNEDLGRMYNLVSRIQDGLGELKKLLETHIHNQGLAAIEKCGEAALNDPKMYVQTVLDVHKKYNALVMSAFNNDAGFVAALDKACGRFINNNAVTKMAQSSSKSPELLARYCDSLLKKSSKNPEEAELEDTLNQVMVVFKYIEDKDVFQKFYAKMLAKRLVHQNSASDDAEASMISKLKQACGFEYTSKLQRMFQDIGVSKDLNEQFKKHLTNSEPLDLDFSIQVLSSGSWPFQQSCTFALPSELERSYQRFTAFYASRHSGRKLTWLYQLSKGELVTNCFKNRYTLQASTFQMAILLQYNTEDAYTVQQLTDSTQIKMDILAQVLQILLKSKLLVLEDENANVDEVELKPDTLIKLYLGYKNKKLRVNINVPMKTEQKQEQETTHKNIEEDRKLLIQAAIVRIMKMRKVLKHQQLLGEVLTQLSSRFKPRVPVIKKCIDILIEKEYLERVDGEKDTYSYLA
# Numbers stand for hits; - = inactive.
SMILES,RBX1-CUL1 inh
Cc1ccc(N2C(=O)NC(=O)/C(=C\c3cccs3)C2=O)cc1C,-
Cc1ccc(NC(=O)CN2C(=O)c3ccccc3C2=O)cc1Cl,-
O=C1/C(=C\c2cccc(O)c2)SC(=S)N1c1ccccc1,-
O=C(NN1C(=O)CCC1=O)c1ccco1,-
CCc1ccc(C2C(C)C(N3CCC(C(=O)Nc4ccc(F)cc4)CC3)NS2(=O)=O)cc1 (stereo not given),-
CCOC(=O)[C@H]1C(=O)Oc2ccccc2[C@@H]1C(C)C,-
O=C(CC1NCCNC1=O)Nc1ccc(Cl)cc1Cl (stereo not given),-
Cc1cc(C(=O)N2CCN(C3CCCCC3)CC2)cs1,-
CCOC(=O)c1ccc(-c2ccc(/C=C3\C(=O)NN(c4ccc(Br)c5ccccc45)C3=O)o2)cc1,-
Cc1ccc(O)c(-c2nc(C)ccc2O)n1,-
Brc1ccc(C#Cc2ccccc2)cc1,-
CN(Cc1ccccc1)C(=O)CN(C)S(=O)(=O)c1cc(Cl)ccc1Cl,-
CCC(=O)C1C(=O)CC(c2ccccc2)CC1=Nc1ccccc1C (stereo not given),-
CN1C(=O)CC(=NCC(=O)c2ccc(Cl)cc2Cl)N(C)C1=O,-
CCCN1CC=C2C(C#N)C(=N)C(C#N)(C#N)C(c3cccc(Br)c3)C2C1 (stereo not given),-
COC(=O)c1c(NC(=O)c2ccccc2Br)sc2c1C(C(=O)OC)CC2 (stereo not given),-
c1ccc(-n2ncc3c2CCCC3NC2CSCCSC2)nc1 (stereo not given),-
Cc1nnc(SCC(=O)Nc2ccc([N+](=O)[O-])cc2)n1-c1cccc(Cl)c1,-
CC1=C(C#N)C(=O)NC(=O)/C1=C/c1ccc(-c2ccc(Cl)c(C(=O)OC(C)C)c2)o1,86
CCOc1cc(CNc2ccc(N3CCCC3)cc2)cc(Cl)c1OC,63
COCCNC(=O)C1CCN(C(=O)c2ccccc2F)CC1,-
CCN=C1CC=CC=C(C(=O)/C=C/c2cccc(OC)c2OC)C1=O,-
Cc1ccc(/C=C2\C(=O)NN(c3ccc(I)cc3)C2=O)cc1,63.3
O=C(Nc1ccc2nc(SCC(=O)N3CCOCC3)sc2c1)c1cccc(Cl)c1,58
O=C1NC(=S)S/C1=C/c1ccc(N2N=C(c3ccccc3)CC2c2ccccc2)cc1 (stereo not given),81
SMILES,RBX1-CUL1 inh
O=C(CN1CCN(c2ccc(F)cc2)CC1)N1CCc2ccccc21,-
O=C(Cc1ccccc1Cl)N1CCN(c2ncccn2)CC1,-
CCc1ccc(N2NC(=O)/C(=C/c3cccc(OC(C)=O)c3)C2=O)cc1,-
Cc1cccc(N2NC(=O)/C(=C/c3ccccc3)C2=O)c1,-
O=C1NN(c2ccc(I)cc2)C(=O)/C1=C\c1ccccc1,-
Cc1ccc(N2C(=O)CSC23C(=O)Nc2ccc(C)cc23)cc1 (stereo not given),94.3
Cc1cccc(N2NC(=O)/C(=C\c3cccs3)C2=O)c1,-
COc1ccc(CCNC(=O)CSCc2c(Cl)cccc2Cl)cc1,-
Cc1cccc(-n2c(SCC(=O)Nc3ccc(C)c(Cl)c3)nc3sc4c(c3c2=O)CCCC4)c1,-
COC(=O)c1cnn2c(C(F)(F)F)cc(-c3cc(OC)c(OC)c(OC)c3)nc12,-
O=C(N/N=C(\c1ccccc1)c1ccncc1)NC(=O)c1c(F)cccc1F,-
COC(=O)c1c(C)sc(-c2c(-c3cccc(Cl)c3)[nH]c3c2c(=O)[nH]c(=O)n3C)c1O,28.3
CCc1ccccc1NC(=O)CN1CCN(c2ccccc2)CC1,-
Cc1ccc(-c2nc3ccccc3c(=O)n2-c2nc3ccccc3s2)cc1,-
Cc1cn2c(nc3c2c(=O)n(Cc2ccccc2)c(=O)n3C)[nH]1,-
CC(OC(=O)c1ccc(-c2nnc(-c3ccccc3)o2)cc1)C(=O)c1ccccc1 (stereo not given),-
CN(C)c1ccc(/C=C/C(=O)C(C(=O)c2ccccc2)=C2SCCCCS2)cc1,-
CCN=C1CC=CC=C(C(=O)/C=C/c2cccc(Cl)c2)C1=O,-

# Compound activity (PubChem)
